Molecules are shown by their SMILES. Calls of active or inactive are those of the source. The calls were made as follows: active = hit-call score of the fitted dose curve at least 0.9, where 1 is the maximum; inactive = score below 0.9.

The assay can be described thus: CEETOX_H295R_DOC: CeeTox H295R High-throughput Steroidogenesis Assay for DOC (AID 2283439). Conditions: actives raise or lower the signal. As to the method:
CEETOX_H295R is a cell-based, multiplexed-readout assay that uses H295R, a human adrenal gland cell line, with measurements taken at 48 hours after chemical dosing in a 96-well plate.CEETOX_H295R_DOC is one of 23 assay component(s) measured or calculated from the CEETOX_H295R assay. It is designed to make measurements of hormone induction, a form of inducible reporter, as detected with absorbance signals by HPLC-MS-MS technology.Data from the assay component CEETOX_H295R_DOC was analyzed into 1 assay endpoint. This assay endpoint, CEETOX_H295R_DOC, was analyzed with bidirectional fitting relative to DMSO as the negative control and baseline of activity. Using a type of inducible reporter, gain or loss-of-signal activity using HPLC-MS-MS was used to understand synthesis of 11-Deoxycorticosterone in H295R cell line at 48hr of chemical exposure. To generalize the intended target to other relatable targets, this assay endpoint is annotated to the steroid hormone intended target family, where the subfamily is glucocorticoids.
Cell culture and media preparation procedures were conducted in accordance with OECD Test No. 456 guidelines, with minor modifications. H295R cells (ATCC CRL-2128) were expanded for 5 passages and frozen in batches in liquid nitrogen. Prior to the steroidogenesis assay, H295R cells were thawed and passed at least 4 times. The maximum passage was 10. Cells were maintained in a 1:1 mixture of DMEM/F12 supplemented with 5ml/L ITS+ Premix (BD Bioscience) and 12.5 ml/L Nu-Serum (BD Bioscience). After seeding cells into 96-well plates at 50-60% confluency, cells were allowed to adhere overnight. Prior to chemical testing, culture medium was replaced with 175 uL medium containing 10 uM forskolin to stimulate steroidogenesis for 48 hours. Following prestimulation, forskolin medium was replaced with medium containing test chemical solubilized in DMSO (ensuring a final concentration of 0.1% DMSO). Test chemicals were incubated for 48 hours, then the medium was removed and split into 2 vials containing approximately 75uL each, and stored at -80 C prior to hormone analysis. For steroid quantification, media samples were shipped to OpAns, LLC (Durham, NC) on dry ice, and samples were thawed to room temperature prior to liquid-liquid extraction. Steroid hormones were extracted from media samples using methyl tertbutyl ether (MTBE). An extra derivatization with dansyl chloride was included for estrogen (estrone and estradiol) detection only. Steroid hormones were separated by HPLC, eluted using a reverse phase C18 gradient with electrospray positive ionization, followed by quantification by tandem mass spectrometry (MS/MS). Data were acquired on a MassHunter Workstation Acquisition version B03.01 (Agilent Technologies, Inc.) and processed using MassHunter Quantitative Analysis for QQQ. Accuracy was determined for each hormone analyte from 3 standards to determine upper and lower limits of quantification (ULOQ and LLOQ, respectively) using a 7-point standard curve. Precision and accuracy of the extraction and quantification methods were calculated as the percent relative standard deviation (%RSD) of the spiked standards and percent spiked standard recovered, respectively. […] Test medium was removed following chemical exposure, and cell viability was evaluated in the same wells by MTT. MTT procedures were as follows: after removal of test medium, 500 uL of 0.5 mg/ml of 3-[4,5-dimethylthiazol-2-y]2,5-diphenyltetrazoliumbromide solution was added to the cells. Following a 4-hour incubation at 37 C and 5% CO2 to allow formazan-crystal formation, the MTT solution was removed and blue formazan salt crystals were solubilized using 500uL anhydrous isopropanol with shaking for 20 minutes. Absorbance was read at 570 and 650nm using a Packard Fusion microplate reader. Background correction of absorbance units was used to determine percent change relative to controls. […]
`CSC(=O)c1cccc2nnsc12`: the call was inactive.
For `C[C@]12C[C@H](O)[C@H]3[C@@H](CCC4=CC(=O)CC[C@@]43C)[C@@H]1CC[C@@H]2C(=O)CO`, the molecule was classed as inactive.
For the molecule `CCCCC(CC)CN1C(=O)C2C3C=CC(C3)C2C1=O` (stereo not given), the molecule was called inactive.
With `S=C([S-])NCCNC(=S)[S-].[Mn+2]`, the result was inactive.
The same measure, in the same setting: the result for `CC(=O)S[C@@H]1CC2=CC(=O)CC[C@]2(C)[C@H]2CC[C@@]3(C)[C@@H](CC[C@@]34CCC(=O)O4)[C@H]12` reads “inactive”.
As to `CC(C)(C)[C@@H](O)[C@@H](Cc1ccc(Cl)cc1)n1cncn1`, the outcome was inactive.
As to `CCCCCOC(=O)COc1cc(N2C(=O)C3=C(CCCC3)C2=O)c(F)cc1Cl`, the molecule was called inactive.
By AC50 is commonly meant the concentration giving half of the maximal activity seen. For `C#CCOC(=O)[C@@H](C)Oc1ccc(Oc2ncc(Cl)cc2F)cc1`, the AC50 was 6.87 µM (active).
For the molecule `CCOC(=O)c1ccc(O)cc1`, the AC50 was 37.7 µM (active).
Consider `S=C(S)NCCNC(=S)S.[Mn+2].[S-]C([S-])=NCCN=C([S-])[S-].[Zn+2]`, for which the result was inactive.
For the molecule `Oc1ccc(C(c2ccc(O)cc2)C(Cl)(Cl)Cl)cc1`, the AC50 is 0.207 µM (active).
In the case of `c1ccc2[nH]c(-c3cscn3)nc2c1`, the molecule was classed as inactive.
Still for that read-out and setting: the result for `CCOC(=O)C(C)Oc1ccc(Oc2cnc3cc(Cl)ccc3n2)cc1` (stereo not given) reads “inactive”; that for `CCCN(CCC)C(=O)SCC`, “inactive”; that for `CCCCOC(=O)[C@@H](C)Oc1ccc(Oc2ccc(C(F)(F)F)cn2)cc1`, “inactive”.
On to `CN(C)C(=O)Nc1ccc(Cl)c(Cl)c1`, for which the outcome was inactive.
Same read-out and setting: the result for `C=CCOC(Cn1ccnc1)c1ccc(Cl)cc1Cl` (stereo not given) reads “inactive”; that for `C#C[C@]1(O)CC[C@H]2[C@@H]3CCC4=CC(=O)CC[C@@H]4[C@H]3CC[C@@]21CC`, “inactive”.
Same read-out and setting: the result for `CC1(C)C(C=C(Cl)Cl)C1C(=O)OCc1cccc(Oc2ccccc2)c1` (stereo not given) reads “inactive”.
`O=C(Nc1ccc([N+](=O)[O-])cc1Cl)c1cc(Cl)ccc1O`: the outcome was inactive.

(Values after PubChem BioAssay (EPA / NIEHS).)
